Test results as given in PubChem BioAssay AID1981 (Southern Research Specialized Biocontainment Screening …, 2009).
Screen size: about 2,200 compounds; about 480 (22%) were called active. The list is a sample of the results. Results with a measured potency or affinity are listed apart. Unmarked numbers belong to inactive results. No rule for the calls is given here.

Assay: S. Typhimurium GFP fluorescence dose response in modified counterscreen for PhoP regulon inhibitor project (AID 1981);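 also: 0% = induced DMSO wells and 100% = uninduced wells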
Conditions: 4 h; series mostly up to 150 µM; inhibition: at the top concentration

SMILES | inhibition [%]
COc1ccc(/C=C2\CN(Cc3ccccc3)C/C(=C\c3ccc(OC)cc3)C2=O)cc1 | 17.4
Cc1cccc(C)c1NC(=O)CSc1nnc(NC(=O)CN2CCOCC2)s1 | -11.3
Cc1cc(C(=O)N/N=C/c2cccc([N+](=O)[O-])c2O)n[nH]1 | 7.6
Cc1cc(C(=O)N/N=C/C=C/c2ccc3c(c2)OCO3)n[nH]1 | 4.59
O=C(N/N=C/c1cccn1-c1ccc([N+](=O)[O-])cc1)C(O)c1ccccc1 (stereo unspecified) | -2.51
CN(C)C(=O)c1cn(N(C)c2ncc(C(F)(F)F)cc2Cl)c(=O)c2ccccc12 | -5.53
Cc1ccc(-c2cc(-c3ccc(Cl)cc3)c(C#N)c(N)n2)o1 | 5.31
CC(=O)c1cccc(NC(=O)NCc2ccco2)c1 | -11.1
Nc1nc(-c2ccc(Br)cc2)cs1 | -2.12
COc1ccc(-c2cc(N3CCCC3)n3ncnc3n2)cc1 | 9.78
Cc1ccccc1NC(=S)N(CCCN1CCOCC1)Cc1ccccn1 | -7.4
O=c1[nH]c2ccccc2n1C1=CCCC1 | 1.35
CCn1c(Cc2c(C)[nH]c3ccccc23)n[nH]c1=S | -20.2
Cc1cccc(C)c1NC(=O)CCCSc1nnc(-c2ccc(Cl)cc2)n1-c1ccccc1 | -18.7
COc1ccccc1-c1cc(C(=O)Nc2cc(C)nn2-c2ccccc2)no1 | 2.48
Cc1ccc(-n2nc(-c3ccc(N)cc3)cc2N)cc1 | 23.2
O=C(OCC(=O)c1ccccc1Cl)c1cnccn1 | -6.74
O=C(c1cc2ncc(Br)cn2n1)N1CCOCC1 | -3.14
Cc1[nH]c2ccccc2c1C(O)CN1CCN(c2cccc(C(F)(F)F)c2)CC1 (stereo unspecified) | 5.87
COc1cc(C2Nc3cccc4cccc(c34)N2)cc(OC)c1OC(C)=O | -4.57
CC(=O)Oc1c2occc2cc2ccc(=O)oc12 | 11.7
O=C(NCCNS(=O)(=O)c1cccc(C(F)(F)F)c1)c1cc(OCC(F)(F)F)ccc1OCC(F)(F)F | 3.69
O=c1c(Br)c(Br)cnn1-c1ccccc1 | 15.4
CCCOC(=O)C(C)n1cnc2sc(C)c(C)c2c1=O (stereo unspecified) | -1.62
Cc1ccc(OCc2nc3ccccc3[nH]2)cc1 | 7.62

SMILES | inhibition [%]
S=C(Nc1ccccc1)Nc1nc2ccccc2n1CCOc1ccc(Cl)cc1 | -3.75
COc1ccc(C(=O)C(CO)Oc2ccccc2OC)cc1OC (stereo unspecified) | -1.18
Clc1ccc(OCCn2cnc3ccccc32)cc1 | -5.15
COc1ccccc1OCc1ccc(C(=O)N2CCN(C(=O)c3ccco3)CC2)cc1 | -17.6
COc1ccc(OCCSc2nnc3sc4ccccc4n23)cc1 | -6.36
COC(=O)Cn1c(C)nc2ccccc21 | 3.63
CCOC(=O)CCC(NC(=O)c1ccc(NCN2C(=O)CCC2=O)cc1)C(=O)OCC (stereo unspecified) | -13.2
CC(=O)c1c(C)nc(-c2ccc(Cl)cc2)nc1N=CN(C)C | 8.78
Cc1cccc(C=Nc2ccc3c(c2)oc2ccccc23)c1O | 18.6
CCc1cccc2c(C#N)cn(CC(=O)NCCOC)c12 | -3.67
C/C(=N\n1nnnc1Nc1ccccc1)c1ccc(N)cc1 | 5.99
Cc1ccc2c(c1)C(c1ccccc1)NCC(=O)N2 (stereo unspecified) | -20.1
Cc1cc(C)nc(NC(=O)Cc2cccs2)n1 | 3.05
COc1ccc(/C=C/C(=O)O)cc1COc1cccc(C)c1 | -18.6
Cc1cccc(OCC(=O)NNc2c3ccccc3nc3ccccc23)c1 | -16.1
C=CCN=C(NC#N)SCc1ccccc1Cl | -6.17
Cc1cc(C)c(NC(=O)COc2ccccc2C(=O)Nc2ccc3c(c2)oc2ccccc23)c(C)c1 | 13.8
O=C1Nc2ccccc2/C1=C/c1cnc[nH]1 | -5.96
Cc1ccccc1OCCCCCn1ccnc1 | -1.18
Cc1nn(-c2ccccc2)c2sc(-c3n[nH]c(=S)o3)cc12 | -19
COc1ccc(OC)c(S(=O)(=O)N2c3cc(F)ccc3CCC2C)c1 (stereo unspecified) | -16.9
Cc1cccc(Sc2c([N+](=O)[O-])ncn2C)c1 | -2.32
Clc1ccc(OCCn2ccnc2)c2ccccc12 | 9.38
Cc1ccc(C(=O)COC(=O)CNS(=O)(=O)c2ccccc2)cc1[N+](=O)[O-] | -5.27
O=C1/C(=C/c2ccccc2)NC(=S)N1C(c1ccccc1)c1ccccc1 | -4.7

SMILES | inhibition [%]
Cc1cc(C(=O)NNC(=S)NC(=O)/C=C/c2ccccc2Cl)n[nH]1 | 39.4
CN(c1ccccc1)S(=O)(=O)c1cc(C(=O)Nc2nc3ccccc3[nH]2)ccc1Cl | 11.3
COC(=O)CSc1nnc(-c2ccco2)n1Cc1ccco1 | 6.03
Cc1ccccc1Cn1c(=N)n(CC(=O)c2ccco2)c2ccccc21 | 2.3
O=C(CN1CCCCC1)Nc1cccc(Br)c1 | 11.6
NC(=O)c1oc2ccccc2c1NC(=O)CN1CCCCC1 | -11.2
O=C(CSc1nnc2n(C3CCCCC3)c(=O)c3ccccc3n12)OC1CCCCC1 | -15.6
OC(COc1ccc2ccccc2c1Br)Cn1ccnc1 (stereo unspecified) | -7.28
COc1cc(C)ccc1OCCCOc1ccccc1Br | -5.81
COc1cccc(NC(=O)Cn2c(=O)n(CCCC(=O)NCc3ccco3)c(=O)c3ccccc32)c1 | 7.05
Cc1ccc(N(CC(=O)N/N=C/c2ccco2)S(=O)(=O)c2ccccc2)cc1 | 1.03
CCCc1ccc(C(=O)CCC(=O)O)cc1 | 4.39
Nc1nonc1-n1nnc(C(=O)N/N=C/c2ccc(Br)cc2)c1CSC1=NCCS1 | 21.3
COc1cccc(C=NCCNC(=O)c2nonc2N)c1O | 16.6
Nc1nonc1C(=O)NCCN=Cc1cc(Cc2ccccc2)cc(Br)c1O | 14
CC(C)n1cc(C(=O)N2CCCC(N3CCN(c4ccc(F)cc4)CC3)C2)cn1 (stereo unspecified) | -15.7
O=C(CSc1nc2ccccc2o1)Nc1ccc(N2CCOCC2)c(Cl)c1 | 12.4
O=C(c1ccccc1)N1CCSC1=S | -8.47
CC1(C)CC(=O)C(/C=N/c2ncccc2C(=O)O)=C(O)C1 | 21.9
CCCCCn1c(N)c(C(=O)NCc2cccs2)c2nc3ccccc3nc21 | -20.1
O=C(c1ccc2nc(N3CCOCC3)sc2c1)N1CCC(Cc2ccccc2)CC1 | 3.45
COc1ccc(-c2nnn(CC(=O)N(Cc3ccco3)C(C(=O)NCC3CCCO3)c3ccco3)n2)cc1 (stereo unspecified) | 1.01
C#CC(=O)N(c1cc(OC)ccc1OC)C(C(=O)NC1CCCC1)c1cccs1 (stereo unspecified) | 17.8
CCC(C)NC(=O)c1ccccc1NC(=O)C(C)N(c1ccccc1)S(C)(=O)=O (stereo unspecified) | -9.1
CN(C)c1ccc(Nc2nc(-c3cccnc3)cs2)cc1 | 35.9

SMILES | inhibition [%]
Nc1nc(-c2ccc3c(c2)OCCO3)cs1 | -7.79
CCn1c2ccccc2c2cc(N)ccc21 | 15.1
CCc1cccc(NC(=O)Nc2cccs2)c1 | 6.84
COc1ccc(N=c2cc(-c3ccc(OC)cc3)oc3ccccc23)cc1 | -4.77
CCCNC(=O)CSc1nnc(C)s1 | -0.53
Cn1ccnc1C(O)c1ccc(OCc2ccccc2)cc1 (stereo unspecified) | -7.82
CSc1nnc2c3c4c(sc3nc(-n3nc(C)cc3C)n12)COC(C)(C)C4 | -16.7
COc1ccc(NC(=O)c2ccc(OC)cc2)cc1 | -1.66
FC(F)(F)C1=CC(c2ccc(Br)cc2)=NCCN1 | 0.22
N=c1scc(-c2ccccc2)n1/N=C/c1ccco1 | 26.4
COc1ccc(-c2nnc(SCCC(=O)O)n2-c2ccccc2)cc1 | -16.3
O=C(NCCNc1ccc([N+](=O)[O-])cc1C(F)(F)F)c1cccc(F)c1 | 35.4
Oc1ccc(Br)cc1-c1nc2cnccn2c1NC1CCCCC1 | -0.48
O=C1CCCc2nc(N3CCN(Cc4ccccc4)CC3)ncc21 | -1.19
COc1ccccc1CC1(C)NC(=O)N(CC(=O)N2CC(C)OC(C)C2)C1=O (stereo unspecified) | -6.09
Cc1ccccc1OCCSCc1nc2ccccc2[nH]1 | 8.48
O=C(Nc1ccc(S(=O)(=O)Nc2nccs2)cc1)c1cc(-c2ccccc2)nc2ccccc12 | 11.3
Cc1ccc(C(=O)c2ccccc2C(=O)O)c(O)c1 | -1.21
CC(CN1CCOCC1)C(=O)c1ccccc1 (stereo unspecified) | 19.3
Cc1cc(C(=O)NCc2cccs2)cs1 | 1.82
CCCc1cc(N2CCN(c3ccccn3)CC2)n2nc(C)c(-c3ccccc3)c2n1 | -17.1
COc1ccc(CNc2nc3c(c(=O)[nH]c(=O)n3C)n2CCCc2ccccc2)cc1 | -7.59
COc1nc(-c2ccccc2)ccc1-c1noc(C)n1 | -2.17
NCCCCCc1nnc(SCc2ccc(Cl)cc2Cl)o1 | 2.99
Cc1ccc([N+](=O)[O-])cc1-c1ccc(/C=C(\C#N)c2[nH]nc(N)c2C#N)o1 | -4.17

SMILES | inhibition [%]
CNC(=O)CN(c1ccc(F)cc1)S(=O)(=O)c1cc(C)ccc1OC | -12.1
CCN1C(=O)N/C(=C/c2ccc(Sc3ccc(C)cc3)o2)C1=O | -11
O=C(CCCCCNc1nc(=S)[nH]c2ccccc12)NCCc1c[nH]c2ccccc12 | -9.04
Cc1ccc2nc(NNC(=O)c3ccc(S(=O)(=O)N4CCc5ccccc5C4)cc3)sc2c1 | 33.6
C=CCNCC#CCOc1ccc(OC)cc1 | -8.21
Cn1cccc1C(=O)OCc1csc(-c2ccccc2)n1 | -2.79
Cc1ccc(S(=O)(=O)NCc2ccc(C(=O)N3CCN(c4ccccn4)CC3)cc2)cc1 | 10.4
O=C(CCCN1Cc2ccccc2C1)c1ccc(F)cc1 | -30.9
CCOC(=O)N1CCC(NC(=O)CCC(=O)c2ccccc2)CC1 | -13.1
CN1C(=S)N(c2ccccc2)C(=O)/C1=C/c1ccco1 | -3.89
Cc1ccc(C(=O)Nc2ccccc2C(N)=O)o1 | 2.22
COc1cccc(-n2c(SCc3cc(=O)oc4cc(O)c(O)cc34)nc3ccccc3c2=O)c1 | 24.6
Cc1cccc(-n2c(N)cc(=O)[nH]c2=S)c1 | 36.5
C/C(=N\NC(=O)c1ccccc1)c1ccc2c(c1)OCO2 | -1.5
CCOc1ccccc1NS(=O)(=O)c1ccc(Br)s1 | -5.39
Clc1cc(Br)ccc1OCCn1ccnc1 | 9.91
O=C(COc1ccc(Br)cc1Cl)NC(=O)NCc1ccccc1 | -14.2
CCCCNCCCOc1cccc(Cl)c1Cl | 3.42
CC(C)NCCCOc1ccc(Cl)cc1Br | 12
Clc1ccc(OCCCn2ccnc2)c(Br)c1 | 7.23
Clc1ccc(Nc2ccc(NCc3ccccc3)nn2)cc1 | 8.59
